Five compounds from PubChem BioAssay (EPA / NIEHS) can be followed below.

Results filed as inconclusive are left out. Active and inactive are the calls of the source. Rule for the calls, unless noted: active = hit-call score of the fitted dose curve at least 0.9, where 1 is the maximum; inconclusive = response in the unintended direction; inactive = score below 0.9.

A short description of assay [1]: TOX21_p53_BLA_p2_viability: Viability Assessment in the Tox21 HCT-116 p53 Agonism Beta-lactamase Assay, Phase 2 (AID 2283591).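 Note: actives lower the ATP signal meaning cytotoxicity.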 Put shortly:
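HCT116 p53-bla cells, 4000/well, dosed after 5 h plating (217-fold dilution of DMSO stocks) and incubated 16 h at 37C. Viability taken as cellular ATP by CellTiter-Glo luminescence after 30 min RT; signal loss marks cytotoxicity.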

The target in assay [2] is Cellular tumor antigen p53 (Homo sapiens) (UniProt P04637). As to the kind of experiment: TOX21_p53_BLA_p2_ratio: Tox21 HCT-116 p53 Agonism Beta-lactamase Assay, Ratio, Phase 2 (AID 2283592). Put shortly:
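Readout: blue/green (460/530 nm) FRET emission ratio after 2 h CCF4-AM loading at room temperature, excitation 405 nm. HCT116 p53 bla cells, 16 h compound exposure at 37C, 5% CO2; agonist direction fitted against DMSO baseline.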

A short description of assay [3]: TOX21_p53_BLA_p3_viability: Viability Assessment in the Tox21 HCT-116 p53 Agonism Beta-lactamase Assay, Phase 3 (AID 2283593).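 Note: cells exposed to compound for 16 h before reading.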 Put shortly: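 HCT116 cells, 4000/well, dosed 5 h after plating by pin transfer (217-fold dilution from DMSO stock) and incubated 16 h at 37C, 5% CO2. Viability read as ATP luminescence with CellTiter-Glo after 30 min at room temperature.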

In assay [4] the target is Cellular tumor antigen p53 (Homo sapiens) (UniProt P04637). Kind of assay: TOX21_p53_BLA_p3_ratio: Tox21 HCT-116 p53 Agonism Beta-lactamase Assay, Ratio, Phase 3 (AID 2283596). Put shortly:
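Cells were seeded at 4000/well, rested 5 h at 37C, then dosed with DMSO compound solutions (217-fold dilution) for 16 h. CCF4-AM substrate was loaded for 2 h at room temperature, and the 460/530 nm emission ratio was fitted for gain of signal versus DMSO.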

Assay [5] shares this target. As to the kind of experiment: TOX21_p53_BLA_p5_ratio: Tox21 HCT-116 p53 Agonism Beta-lactamase Assay, Ratio, Phase 5 (AID 2283599). Put shortly: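 HCT-116 p53-bla cells (4000/well) plated 5 h, dosed with compound (217-fold DMSO dilution) for 16 h at 37 C; CCF4-AM substrate 2 h at room temperature. Activity is the 460/530 nm emission ratio (405 nm excitation), fitted in gain-of-signal direction versus DMSO.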

Assay [6] can be described thus: TOX21_p53_BLA_p5_viability: Viability Assessment in the Tox21 HCT-116 p53 Agonism Beta-lactamase Assay, Phase 5 (AID 2283600). Put shortly:
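ATP luminescence (CellTiter-Glo, 30 min, RT) served as the viability read-out, with loss of signal indicating cytotoxicity. Compounds in DMSO were pinned at a 217-fold dilution onto 4000 cells/well and incubated 16 h, 37C.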

Assay [7] deals with Cellular tumor antigen p53 (Homo sapiens) (UniProt P04637). Kind of assay: TOX21_p53_BLA_p4_ratio: Tox21 HCT-116 p53 Agonism Beta-lactamase Assay, Ratio, Phase 4 (AID 2283601). Put shortly: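 HCT-116 p53 beta-lactamase reporter cells (4000/well) preincubated 5 h, then compound (217-fold dilution of DMSO stock) for 16 h at 37C. CCF4-AM substrate added 2 h at room temperature; 460/530 nm emission ratio fitted upward versus DMSO.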

Assay [8] in a line: UKN5_HCS_SBAD2_neurite_outgrowth: University of Konstanz (UKN) Leist Lab Neurite Outgrowth Assay in human iPSC-derived immature Dorsal Root Ganglia Neurons (UKN5) (AID 2284070; active = hit-call score of the fitted dose curve at least 0.9, where 1 is the maximum; inactive = score below 0.9). The note with it: actives raise or lower the signal. Put shortly:
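Cryopreserved SBAD2 peripheral neurons were seeded at 100.000 cells/cm2 in N2-S/KSR medium containing CHIR99021, SU5402 and DAPT, then exposed to compounds for 24 h. Neurite area from calcein-AM high-content imaging was fitted bidirectionally against DMSO.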

Assay [9] in a line: UKN2_HCS_IMR90_neural_migration: University of Konstanz (UKN) Leist Lab Neural Crest Cell Migration Assay in human induced IMR90 Pluripotent Stem Cells (UKN2) (AID 2284204; active = hit-call score of the fitted dose curve at least 0.9, where 1 is the maximum; inactive = score below 0.9). The note with it: actives raise or lower the signal. Put shortly:
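Stopper-exclusion migration (cMINC), human iPSC-derived neural crest cells; N2-S + EGF/FGF; compound added 24 h post-stopper removal, 24 h exposure. Readout: calcein-AM/Hoechst 30 min, HCS fluorescence imaging; bidirectional fitting, DMSO baseline.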

Assay [10] can be described thus: IUF_NPC1b_proliferation_BrdU_72hr: Leibniz Research Institute for Environmental Medicine (IUF) 72-hour Neural Progenitor Cell Bromodeoxyuridine (BrdU) Proliferation Assay (NPC1b) (AID 2284207; active = hit-call score of the fitted dose curve at least 0.9, where 1 is the maximum; inactive = score below 0.9). Put shortly:
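Luminescent BrdU ELISA measured DNA synthesis during the last 16 h of a 72 h exposure of primary human neural progenitor spheres grown with EGF and FGF. Signal was fitted relative to DMSO controls.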

Assay [11] is described as follows: IUF_NPC1a_proliferation_area_72hr: Leibniz Research Institute for Environmental Medicine (IUF) 72-hour Neural Progenitor Cell Proliferation Area Assay (NPC1a) (AID 2284208; active = hit-call score of the fitted dose curve at least 0.9, where 1 is the maximum; inactive = score below 0.9). Put shortly: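 hNPC spheres (human fetal cortex, GW 16-19), one per poly-Hema U-bottom well; EGF+FGF medium; dosed day 0, no re-dosing; 72 h, 37C, 5% CO2; phase-contrast sphere area; DMSO = baseline; minus-GF = positive ctrl.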

Assay [12] in a line: UKN4_HCS_LUHMES_cell_viability: Viability Assessment in the University of Konstanz (UKN) Leist Lab Neurite Outgrowth Assay in human LUHMES cells (UKN4) (AID 2284232; active = hit-call score of the fitted dose curve at least 0.9, where 1 is the maximum; inactive = score below 0.9). Put shortly: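 Day-2 differentiated LUHMES, 30000 cells/well, dosed ~30 min–2 h post-seeding; 24 h treatment incl. staining; Hoechst H-33342 + calcein-AM at 23.5 h; HCS imaging; DMSO-normalized, bidirectional fit.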

Assay [13] is described as follows: UKN2_HCS_IMR90_cell_viability: Viability Assessment in the University of Konstanz (UKN) Leist Lab Neural Crest Cell Migration Assay in human induced IMR90 Pluripotent Stem Cells (UKN2) (AID 2284233; active = hit-call score of the fitted dose curve at least 0.9, where 1 is the maximum; inactive = score below 0.9;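 note: cells exposed to compound for 24 h after a 24 h migration phase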). Put shortly:
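Viability read as calcein-AM fluorescence by high-content imaging, Hoechst co-stain, 30 min. Human iPSC (IMR90) neural crest cells had migrated 24 h into stopper-defined gaps before 24 h chemical exposure. Fitted bidirectionally relative to DMSO.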

Assay [14] is described as follows: IUF_NPC2c_oligodendrocyte_migration_120hr: Leibniz Research Institute for Environmental Medicine (IUF) 120-hour Neural Progenitor Cell Migration Assay for Oligodendrocyte Migration (NPC2c) (AID 2284297; active = hit-call score of the fitted dose curve at least 0.9, where 1 is the maximum; inactive = score below 0.9;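 note: O4-positive oligodendrocyte migration distance divided by radial glia migration distance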). Put shortly:
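hNPC spheres (GW 16-19 cortex), PDL/laminin, DMEM/F12 3:1 + 1% N2, 37C. Dosing day 0–5, half feed day 3, DMSO ≤0.1%. Fixed 120 h; O4 ICC + Hoechst, HCI. Readout: mean oligodendrocyte distance from sphere edge / radial glia distance.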

The nature of assay [15]: IUF_NPC2a_radial_glia_migration_120hr: Leibniz Research Institute for Environmental Medicine (IUF) 120-hour Neural Progenitor Cell Migration Assay for Radial Glia Migration (NPC2a) (AID 2284298; active = hit-call score of the fitted dose curve at least 0.9, where 1 is the maximum; inactive = score below 0.9). Put shortly:
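Hoechst-stained nuclei imaged at 120 h; algorithm maps sphere core by densest nuclei, sets migration edge at density threshold, gives radial glia migration distance (um) per well vs DMSO. hNPC spheres (0.3 mm), PDL/laminin, DMEM/F12 3:1 + 1% N2.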

Assay [16] can be described thus: IUF_NPC2a_radial_glia_migration_72hr: Leibniz Research Institute for Environmental Medicine (IUF) 72-hour Neural Progenitor Cell Migration Assay for Radial Glia Migration (NPC2a) (AID 2284299; active = hit-call score of the fitted dose curve at least 0.9, where 1 is the maximum; inactive = score below 0.9). Put shortly:
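Readout: mean of four manual brightfield measurements of radial glia migration distance (um) at 72 h. hNPC spheres (0.3 mm) exposed to 7 compound concentrations plus solvent control on PDL/laminin, 37C, 5% CO2; activity fitted relative to DMSO.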

Assay [17] in a line: IUF_NPC2b_neuronal_migration_120hr: Leibniz Research Institute for Environmental Medicine (IUF) 120-hour Neural Progenitor Cell Migration Assay for Neuron Migration (NPC2b) (AID 2284300; active = hit-call score of the fitted dose curve at least 0.9, where 1 is the maximum; inactive = score below 0.9). Put shortly:
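hNPC spheres, PDL/laminin, DMEM:F12 3:1 + 1% N2, 37C/5% CO2; 7 concentrations + solvent control (DMSO ≤0.1%), 5 d exposure, half-feed day 3. Fix 120 h, TUBB3 ICC, HCI: mean neuron migration distance ÷ glia distance.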

The nature of assay [18]: IUF_NPC3_neuronal_differentiation_120hr: Leibniz Research Institute for Environmental Medicine (IUF) 120-hour Neuronal Differentiation Assay (NPC3) (AID 2284301; active = hit-call score of the fitted dose curve at least 0.9, where 1 is the maximum; inactive = score below 0.9). Put shortly: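 hNPC spheres, PDL/laminin, DMEM/F12 3:1 + 1% N2, 37C, 5% CO2; 7 concentrations + solvent control, 5 d exposure, half-change day 3. Fix 120 h; TUBB3/Hoechst ICC, CNN neuron calling; % neurons vs nuclei, DMSO-normalized.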

A short description of assay [19]: IUF_NPC4_neurite_length_120hr: Leibniz Research Institute for Environmental Medicine (IUF) 120-hour Neuronal Morphology Assay for Neurite Length (NPC4) (AID 2284302; active = hit-call score of the fitted dose curve at least 0.9, where 1 is the maximum; inactive = score below 0.9). Put shortly: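 hNPC spheres (0.3 mm, fetal brain GW 16-19) on PDL/laminin, DMEM:F12 3:1 + 1% N2, 37C 5% CO2; 7 concs + solvent control, day 0-5, half medium change d3; fix 120 h, TUBB3 ICC, mean neurite length um vs DMSO.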

The nature of assay [20]: IUF_NPC4_neurite_area_120hr: Leibniz Research Institute for Environmental Medicine (IUF) 120-hour Neuronal Morphology Assay for Neurite Area (NPC4) (AID 2284305). Put shortly: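 hNPC spheres on PDL/laminin, N2 medium, 37C/5% CO2; dosed day 0, half-medium refresh day 3; fixed 120 h; TUBB3/Hoechst ICC, high-content imaging; neurite area = mean pixels per neuron (nuclei excluded); DMSO baseline, max 0.1%.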

Assay [21] is described as follows: IUF_NPC2-5_cytotoxicity_72hr: Cytotoxicity Assessment at 72 hours in the Leibniz Research Institute for Environmental Medicine (IUF) Neural Progenitor Cell Migration and Differentiation Assay for Cytotoxicity (NPC2-5) (AID 2284306).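 Note: LDH release into supernatant measured by resorufin fluorescence marking membrane damage.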 Put shortly: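 hNPC spheres (0.3 mm), PDL/laminin, DMEM/F12 3:1 + 1% N2; cpd from d0, 7 concs + SC, DMSO max 0.1%; half-medium refresh d3. Readout: supernatant LDH via resorufin fluorescence (RFU), 72 h; gain-of-signal fit.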

A short description of assay [22]: IUF_NPC2-5_cytotoxicity_120hr: Cytotoxicity Assessment at 120 hours in the Leibniz Research Institute for Environmental Medicine (IUF) Neural Progenitor Cell Migration and Differentiation Assay (NPC2-5) (AID 2284307).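 Note: LDH released into supernatant as membrane damage marker via resorufin fluorescence.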 Put shortly: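 hNPC spheres on PDL/laminin, N2 medium, 37C; 7 concs + solvent control, DMSO ≤0.1%; 5-day exposure, half medium changed day 3. LDH in supernatant at 120 h, resazurin→resorufin fluorescence, gain-of-signal.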

The nature of assay [23]: IUF_NPC2-5_cell_number_120hr: Cell Number Assessment at 120 hours in the Leibniz Research Institute for Environmental Medicine (IUF) Neural Progenitor Cell Migration and Differentiation Assay (NPC2-5) (AID 2284308; active = hit-call score of the fitted dose curve at least 0.9, where 1 is the maximum; inactive = score below 0.9;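 note: count of Hoechst-stained nuclei in migration zone around plated human neural progenitor spheres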). Put shortly:
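Hoechst-stained nuclei within the migration area were counted by automated high content imaging after 120 h. Single hNPC spheres differentiated on poly-D-lysine/laminin in DMEM/F12 (3:1) with 1% N2, compound present throughout, DMSO ≤0.1%.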

The nature of assay [24]: IUF_NPC2-5_viability_120hr: Viability Assessment at 120 hours in the Leibniz Research Institute for Environmental Medicine (IUF) Neural Progenitor Cell Migration and Differentiation Assay (NPC2-5) (AID 2284312; active = hit-call score of the fitted dose curve at least 0.9, where 1 is the maximum; inactive = score below 0.9). Put shortly: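 Human fetal neural progenitor spheres (0.3 mm) plated on poly-D-lysine/laminin in N2 differentiation medium, exposed 120 h with half-medium refresh at day 3. Viability by alamar blue resazurin fluorescence; 7 concentrations, DMSO max 0.1%.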

Assay [25] is described as follows: IUF_NPC1_cytotoxicity_72hr: Cytotoxicity Assessment at 72 hours in the Leibniz Research Institute for Environmental Medicine (IUF) Neural Progenitor Cell Proliferation Assay (NPC1) (AID 2284332).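 Note: rising LDH signal means more cytotoxicity.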 Put shortly:
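LDH in supernatant, resazurin→resorufin fluorescence (RFU), 72 h exposure, no re-dosing. Cells: primary hNPC spheres, one per well, EGF+FGF medium, 37C/5% CO2, pH 7.2-7.6. Fit: positive direction vs baseline and dynamic range.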

The nature of assay [26]: TOX21_p53_BLA_p4_viability: Viability Assessment in the Tox21 HCT-116 p53 Agonism Beta-lactamase Assay, Phase 4 (AID 2283597).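 Note: hits lower the luminescence signal meaning cytotoxicity.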 Put shortly: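 ATP content by CellTiter-Glo luminescence, 30 min RT, read after the beta-lactamase ratio step. Cells: HCT116, 4000/well, compound added after 5 h, exposure 16 h at 37C. Signal loss = reduced viability.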

Cellular tumor antigen p53 (Homo sapiens), sequence (P04637 whole entry, looked up): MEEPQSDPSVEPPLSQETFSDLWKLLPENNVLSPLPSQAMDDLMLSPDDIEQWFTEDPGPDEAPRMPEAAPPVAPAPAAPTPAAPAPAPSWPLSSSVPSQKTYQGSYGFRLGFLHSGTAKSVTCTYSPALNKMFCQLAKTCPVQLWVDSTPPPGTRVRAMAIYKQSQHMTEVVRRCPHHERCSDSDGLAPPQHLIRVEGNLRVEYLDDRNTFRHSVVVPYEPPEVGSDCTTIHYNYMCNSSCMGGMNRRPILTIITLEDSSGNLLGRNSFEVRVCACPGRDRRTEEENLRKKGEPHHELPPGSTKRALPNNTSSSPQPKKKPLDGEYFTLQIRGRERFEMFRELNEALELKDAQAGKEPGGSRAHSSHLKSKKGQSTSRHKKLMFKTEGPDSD

Usually AC50 stands for the midpoint of the concentration-response curve, whichever way the signal moves. Regarding `CNC1(c2ccccc2Cl)CCCCC1=O` (stereo unspecified), the outcome in [1], in [2], in assay [3], in assay [4], in [5] and in assay [6] was inactive. Besides, the result in assay [7], in [8], in assay [9], in assay [10], in assay [11] and in assay [12] was inactive. In addition, the call in assay [13], in assay [14], in assay [15], in assay [16], in assay [17] and in [19] was inactive. The compound was called inactive in assay [20], in assay [21], in assay [23], in [24] and in assay [25]. Further, the AC50 in assay [18] is 74.2 µM (active); in [22], 1.48 µM (active).

For the compound `C(CCOCC1CO1)COCC1CO1` (stereo unspecified), the result in [1], in assay [2], in [3], in [6] and in assay [7] was inactive. The AC50 in assay [4] is 65.2 µM (active).

For `C[C@@H]1CN(C2CCC(C#N)(c3ccc(F)cc3)CC2)CC[C@]1(C(=O)O)c1ccccc1` (stereo partly specified), the call in [1], in assay [2], in assay [3], in assay [4] and in assay [7] was inactive.

As for `Cc1nc2ccccc2c(=O)n1-c1ccccc1Cl`, the result in [1], in assay [2], in assay [3], in assay [26] and in [6] was inactive.

In the case of `COc1cc(C[C@@H](C)N)c(OC)cc1Br`, the result in assay [1], in [2], in assay [3], in assay [26] and in assay [6] was inactive.
